# Data from PubChem BioAssay AID624331 (National Center for Advancing Translational Sciences (NCATS), 2012).
# Inconclusive results are not listed. A number with no mark means an inactive call. The source made the active and inactive calls. The call rests on the fitted dose curve; in most records, active means well fitted activation curve with a large enough effect; inconclusive means small, poorly fitted or top-dose-only effect; inactive means no such curve, though single readings can be large or run the other way.
# Assay: qHTS assay for re-activators of p53 using a Luc reporter: Hit Validation with no p53 Expressed; on activity change, positive = activation: 0% is about no effect
# Conditions: p53-null cells, luciferase reporter counter-screen; series mostly up to 46.1 µM; activity change, positive = activation: at the top concentration
# How it was run: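 Counter-screen of primary hits in a cell line not transfected with p53, in Opti-MEM with 10% FBS; compounds at several concentrations (10 mM stock, 1:5; top 46.1 µM in well), 24 h at 37 deg C, 5% CO2. Luminescence read after 10 min with Amplite reagent.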
# Potency means the concentration at half of the fitted maximal effect.
Compound,"activity change, positive = activation",Potency
CCOc1ccc(NC(=O)/C=C/c2ccccc2)c([N+](=O)[O-])c1,18.1%,–
Cc1cc(C)cc(NC(=O)CSc2nnc(-c3ccccc3C)o2)c1,-19.1%,–
O=C(Nc1ccc(Cl)cc1Cl)c1ccc2c(c1)OCCO2,28.2%,–
COc1ccccc1Oc1c(C)oc2c(CN(C)C)c(O)ccc2c1=O,-5.95%,–
CCOC(=O)N1CCN(S(=O)(=O)c2ccc(C(=O)NNc3nc4c(C)cc(C)cc4s3)cc2)CC1,-36.5%,–
CN(C)c1ccc(CNC2CC(C)(C)NC(C)(C)C2)cc1,24.5%,–
COC(=O)CSc1nc2cc3c(cc2cc1C#N)OCO3,-2.65%,–
OC(COc1ccc2cc(Br)ccc2c1)CN1CCCC1 (centres undefined),66.1%,–
CCn1c(=O)c2ccccc2n(Cc2ccccc2C)c1=O,55.8%,–
NNc1nc(NCc2ccccc2)nc(N2CCOCC2)n1,13.5%,–
O=C(Nc1ccc(NC(=O)C23CC4CC(CC(C4)C2)C3)cn1)c1ccco1,12.5%,–
Cc1cs/c(=N/C(=S)Nc2ccccc2)n1C,–,1300 nM (active)
O=C(Nc1nnc(-c2cccs2)o1)c1cccc(C(F)(F)F)c1,-41.9%,–
Cc1ccc(NC(=O)/C=C/c2ccco2)nc1,33.2%,–
CN1CCN(c2ncnc3c2cnn3-c2ccc(Cl)cc2)CC1,-9.81%,–
Cc1cccc2nc(CSC(=N)N)c(Br)n12,-13.8%,–
COc1ccc(C2SCCN2C(=S)Nc2ccc(Cl)cc2)cc1 (centres undefined),-24.4%,–
NC(=O)c1ccc(-n2c(CCC(=O)O)ccc2-c2cccs2)cc1,6.11%,–
COc1ccccc1-c1nc(-c2ccc(Br)o2)no1,–,820 nM (active)
O=C(CN1C(=O)NC2(CCCc3ccccc32)C1=O)c1ccc(F)cc1 (centres undefined),-21.4%,–

Compound,"activity change, positive = activation",Potency
O=C(Nc1ccc(COc2ccccc2)cc1)c1cccc([N+](=O)[O-])c1,5.64%,–
O=C(Nc1ccccc1Cl)c1ccc2c(=O)n3c(nc2c1)CCC3,6.48%,–
Cc1cc(C(=O)N/N=C/c2cccn2C)n[nH]1,-21.3%,–
COC(=O)c1cn[nH]c1NC(=S)Nc1ccc(C)cc1Cl,58.3%,–
COc1cc(C(=O)NCC(=O)Nc2c(C)cccc2C)ccc1OCc1ccccc1,-7.54%,–
COc1ccc2oc(C(=O)OCC(=O)NCCN3C(=O)CSC3=O)c(C)c2c1,38%,–
O=C(COC(=O)c1ccc(F)cc1)NC1CC1,-26.2%,–
CCOC(=O)C(C(C)=O)C(c1ccc(OC)cc1)C(C(C)=O)C(=O)OCC (centres undefined),-8.98%,–
O=C(Oc1c(Cl)cc(Cl)c2cccnc12)c1cccc([N+](=O)[O-])c1,-64.6%,–
CC(C)c1ccc(C(O)c2nc3ccccc3n2C)cc1 (centres undefined),-33.7%,–
CS(=O)(=O)c1ccc2nc(NC(=O)c3ccco3)sc2c1,9.08%,–
CC1CCC(NC(=O)C2CCN(C(=O)Nc3ccccc3)CC2)CC1 (centres undefined),9.02%,–
c1ccc(-c2cn3c(n2)SCC3)cc1,-24.5%,–
COc1cc(C2=NOC(C(=O)NCc3ccc(F)cc3)C2)cc(OC)c1OC (centres undefined),-22.3%,–
Cc1nnc(SCC(=O)N2CCOCC2)c2ccccc12,2.29%,–
Cc1ccc(C(=O)CC(Nc2ccc(F)cc2)c2ccccc2)cc1 (centres undefined),78.9%,–
O=C(/C(=C\c1ccccc1)c1nc2ccccc2[nH]1)c1ccc(Cl)cc1,74.7%,–
O=C(N/N=C/C1C(c2ccccc2)C1(Cl)Cl)c1cccc(Cl)c1 (centres undefined),-39.2%,–
Cc1cc(-c2ccccc2)n2ncc(-c3ccccc3)c2n1,–,1840 nM (active)
